The full list was thinned out, with the strongest signals kept by preference.
Tests used:
Experiment in all cases: glycan array binding signal (z-score within array); higher = stronger binding
Details in all cases: glycan notation: IUPAC condensed, linker removed
[1] = target: Fuc(a1-2)Gal(b1-3)GalNAc(b1-3)Gal(a1-4)Gal(b1-4)Glc
How it was run: (§1)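 The binding signal is a Z-score computed within each array. Data were drawn from 3228 arrays in the Consortium for Functional Glycomics database, restricted to those with a known protein sequence. Scores were averaged over arrays of the same protein sequence at different concentrations or buffers, and over linkers, and negative values can be taken as non-binding.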

[2] = target: Fuc(a1-2)Gal(b1-3)GlcNAc(b1-3)[Gal(b1-4)GlcNAc(b1-6)]Gal(b1-4)Glc
How it was run: as §1

[3] = target: Fuc(a1-2)Gal(b1-4)GlcNAc(b1-2)Man
How it was run: as §1

[4] = target: Fuc(a1-2)Gal(b1-4)[Fuc(a1-3)]GlcNAc(b1-2)[Fuc(a1-2)Gal(b1-4)[Fuc(a1-3)]GlcNAc(b1-4)]Man(a1-3)[Fuc(a1-2)Gal(b1-4)[Fuc(a1-3)]GlcNAc(b1-2)Man(a1-6)]Man(b1-4)GlcNAc(b1-4)GlcNAc
How it was run: as §1

[5] = target: Fuc(a1-2)Gal(b1-4)[Fuc(a1-3)]GlcNAc(b1-3)[Neu5Ac(a2-6)Gal(b1-4)GlcNAc(b1-6)]Gal(b1-4)Glc
How it was run: as §1

[6] = target: Fuc(a1-2)Gal6S(b1-3)GlcNAc6S
How it was run: as §1

[7] = target: Fuc(a1-2)[Gal(a1-3)]Gal(b1-3)GlcNAc(b1-2)Man(a1-3)[Fuc(a1-2)[Gal(a1-3)]Gal(b1-3)GlcNAc(b1-2)Man(a1-6)]Man(b1-4)GlcNAc(b1-4)GlcNAc
How it was run: as §1

[8] = target: Fuc(a1-2)[Gal(a1-3)]Gal(b1-4)GlcNAc(b1-2)Man
How it was run: as §1

[9] = target: Fuc(a1-2)[GalNAc(a1-3)]Gal(b1-3)GlcNAc(b1-6)GalNAc
How it was run: as §1

[10] = target: Fuc(a1-2)[GalNAc(b1-3)]Gal
How it was run: as §1

[11] = target: Fuc(a1-3)[Gal(b1-4)]GlcNAc(b1-2)Man
How it was run: as §1

[12] = target: Fuc(a1-3)[Gal(b1-4)]GlcNAc(b1-6)GalNAc
How it was run: as §1

[13] = target: Gal(a1-2)Gal
How it was run: as §1

[14] = target: Gal(a1-3)Gal(b1-3)GlcNAc
How it was run: as §1

[15] = target: Gal(a1-4)Gal(b1-4)GlcNAc
How it was run: as §1

[16] = target: Gal(b1-3)GalNAc(b1-4)Gal(b1-4)Glc
How it was run: as §1

[17] = target: Gal(b1-3)GalNAc(b1-4)[Neu5Ac(a2-3)]Gal(b1-4)Glc
How it was run: as §1

[18] = target: Gal(b1-3)GlcNAc(b1-2)Man(a1-3)[Gal(b1-3)GlcNAc(b1-2)Man(a1-6)]Man(b1-4)GlcNAc(b1-4)[Fuc(a1-6)]GlcNAc
How it was run: as §1

[19] = target: Gal(b1-3)GlcNAc(b1-6)[Gal(b1-3)]GalNAc
How it was run: as §1

[20] = target: Gal(b1-3)GlcNAc6S
How it was run: as §1

[21] = target: Gal(b1-4)GlcNAc(b1-2)Man(a1-3)Man(b1-4)GlcNAc(b1-4)GlcNAc
How it was run: as §1

[22] = target: Gal(b1-4)GlcNAc(b1-3)Gal(b1-4)GlcNAc(b1-3)Gal(b1-4)GlcNAc(b1-2)[Gal(b1-4)GlcNAc(b1-3)Gal(b1-4)GlcNAc(b1-3)Gal(b1-4)GlcNAc(b1-6)]Man(a1-6)[Gal(b1-4)GlcNAc(b1-3)Gal(b1-4)GlcNAc(b1-3)Gal(b1-4)GlcNAc(b1-2)Man(a1-3)]Man(b1-4)GlcNAc(b1-4)[Fuc(a1-6)]GlcNAc
How it was run: as §1

[23] = target: Gal(b1-4)GlcNAc(b1-3)Gal(b1-4)GlcNAc(b1-3)Gal(b1-4)GlcNAc(b1-3)Gal(b1-4)GlcNAc(b1-3)Gal(b1-4)GlcNAc(b1-2)Man(a1-3)[Gal(b1-4)GlcNAc(b1-3)Gal(b1-4)GlcNAc(b1-3)Gal(b1-4)GlcNAc(b1-3)Gal(b1-4)GlcNAc(b1-3)Gal(b1-4)GlcNAc(b1-2)Man(a1-6)]Man(b1-4)GlcNAc(b1-4)GlcNAc
How it was run: as §1

[24] = target: Gal(b1-4)GlcNAc(b1-3)Gal(b1-4)GlcNAc(b1-3)Gal(b1-4)GlcNAc(b1-3)Gal(b1-4)GlcNAc(b1-3)Gal(b1-4)GlcNAc(b1-3)Gal(b1-4)GlcNAc(b1-2)Man(a1-3)[Gal(b1-4)GlcNAc(b1-3)Gal(b1-4)GlcNAc(b1-3)Gal(b1-4)GlcNAc(b1-3)Gal(b1-4)GlcNAc(b1-3)Gal(b1-4)GlcNAc(b1-3)Gal(b1-4)GlcNAc(b1-2)Man(a1-6)]Man(b1-4)GlcNAc(b1-4)GlcNAc
How it was run: as §1

[25] = target: Gal(b1-4)GlcNAc(b1-3)Gal(b1-4)GlcNAc(b1-3)[Gal(b1-4)GlcNAc(b1-3)Gal(b1-4)GlcNAc(b1-6)]GalNAc
How it was run: as §1

[26] = target: Gal(b1-4)GlcNAc(b1-3)[Fuc(a1-3)GlcNAc(b1-6)]Gal(b1-4)Glc
How it was run: as §1

[27] = target: Gal(b1-4)GlcNAc(b1-6)[Gal(b1-4)GlcNAc(b1-3)]GalNAc
How it was run: as §1

[28] = target: Gal3S(b1-4)Glc
How it was run: as §1

[29] = target: Gal3S(b1-4)[Fuc(a1-3)]Glc6S
How it was run: as §1

[30] = target: Gal6S(b1-4)GlcNAc
How it was run: as §1

[31] = target: GalNAc(a1-3)GalNAc
How it was run: as §1

[32] = target: GalNAc(b1-4)GlcNAc6S
How it was run: as §1

[33] = target: Glc(a1-6)Glc(a1-6)Glc(a1-6)Glc
How it was run: as §1

[34] = target: GlcA3S(b1-3)Gal(b1-4)GlcNAc(b1-2)Man
How it was run: as §1

[35] = target: GlcNAc(a1-4)Gal(b1-4)GlcNAc(b1-3)Gal(b1-4)Glc
How it was run: as §1

[36] = target: GlcNAc(b1-2)[GlcNAc(b1-6)]Man(a1-6)[GlcNAc(b1-2)Man(a1-3)]Man(b1-4)GlcNAc(b1-4)GlcNAc
How it was run: as §1

[37] = target: GlcNAc(b1-3)Gal(b1-4)GlcNAc(b1-3)Gal(b1-4)GlcNAc(b1-2)[GlcNAc(b1-3)Gal(b1-4)GlcNAc(b1-3)Gal(b1-4)GlcNAc(b1-6)]Man(a1-6)[GlcNAc(b1-3)Gal(b1-4)GlcNAc(b1-3)Gal(b1-4)GlcNAc(b1-2)Man(a1-3)]Man(b1-4)GlcNAc(b1-4)[Fuc(a1-6)]GlcNAc
How it was run: as §1

[38] = target: GlcNAc(b1-3)Gal(b1-4)GlcNAc(b1-3)Gal(b1-4)GlcNAc(b1-3)Gal(b1-4)GlcNAc(b1-2)Man(a1-3)[GlcNAc(b1-3)Gal(b1-4)GlcNAc(b1-3)Gal(b1-4)GlcNAc(b1-3)Gal(b1-4)GlcNAc(b1-2)Man(a1-6)]Man(b1-4)GlcNAc(b1-4)[Fuc(a1-6)]GlcNAc
How it was run: as §1

[39] = target: GlcNAc6S(b1-3)Gal(b1-4)GlcNAc
How it was run: as §1

[40] = target: Neu5Ac(a2-3)Gal(b1-3)GlcNAc(b1-3)Gal(b1-3)GlcNAc
How it was run: as §1

[41] = target: Neu5Ac(a2-3)Gal(b1-3)GlcNAc(b1-3)Gal(b1-4)GlcNAc
How it was run: as §1

[42] = target: Neu5Ac(a2-3)Gal(b1-3)GlcNAc6S
How it was run: as §1

[43] = target: Neu5Ac(a2-3)Gal(b1-3)[Fuc(a1-4)]GlcNAc(b1-3)Gal(b1-4)[Fuc(a1-3)]GlcNAc
How it was run: as §1

[44] = target: Neu5Ac(a2-3)[GalNAc(b1-4)]Gal(b1-4)Glc
How it was run: as §1

[45] = target: Neu5Ac(a2-6)Gal(b1-4)GlcNAc(b1-2)Man(a1-6)Man(b1-4)GlcNAc(b1-4)GlcNAc
How it was run: as §1

[46] = target: Neu5Ac(a2-6)Gal(b1-4)GlcNAc(b1-2)Man(a1-6)[Gal(b1-4)GlcNAc(b1-2)Man(a1-3)]Man(b1-4)GlcNAc(b1-4)GlcNAc
How it was run: as §1

[47] = target: Neu5Ac(a2-6)Gal(b1-4)GlcNAc(b1-2)[Neu5Ac(a2-6)Gal(b1-4)GlcNAc(b1-4)]Man(a1-3)[GlcNAc(b1-4)][Neu5Ac(a2-6)Gal(b1-4)GlcNAc(b1-2)[Neu5Ac(a2-6)Gal(b1-4)GlcNAc(b1-6)]Man(a1-6)]Man(b1-4)GlcNAc(b1-4)GlcNAc
How it was run: as §1

[48] = target: Neu5Ac(a2-6)GalNAc(b1-4)GlcNAc
How it was run: as §1

[49] = target: Neu5Ac(a2-8)Neu5Ac(a2-3)[GalNAc(b1-4)]Gal(b1-4)Glc
How it was run: as §1

[50] = target: Neu5Ac(a2-8)Neu5Ac(a2-8)Neu5Ac(a2-3)Gal(b1-4)Glc
How it was run: as §1

[51] = target: Neu5Gc(a2-3)Gal(b1-4)GlcNAc(b1-3)Gal(b1-4)GlcNAc(b1-2)Man(a1-3)[Neu5Gc(a2-3)Gal(b1-4)GlcNAc(b1-3)Gal(b1-4)GlcNAc(b1-2)Man(a1-6)]Man(b1-4)GlcNAc(b1-4)GlcNAc
How it was run: as §1

B1: GS7807F-bth-514-18-514 (Bacteroides thetaiotaomicron) (protein)
chain: AGSCTGNFEEYNTNQFQIHEADPSTLMKSMIETIVNIQQNDSQMMDQMVGQLGGYLTCANVWSGTNFGTFNQSDAWNAGPWNTNFEKIYGNFFQIQEATNESGHYYAFARMIRAITMLRVADCYGPMPYSQVKKGNFYVAYDTEEQVYKNIMEDFASAANVLYNYYKDTNGNAPLASNDPVFSGNYANWARLANSMRLRVAIRISTAYPEMAKENAEAAASHEAGLIEANNDNAMMDCGSQTNPYQLAAVSWGDLRVNANIVDYMNGYGDPRMSKYFNHSTFTGHTQEYVGMRSGEDGFAKSDVAGYSIPAITGTSKLLVFCAAETAFLRAEGKLKNWSVGNKSAKEYYEEGIKLSMEQYGTTMPDNYLTNTEKPTVSHNNDPRGHAYTISNTVAVAWNDNNEEENLQRIITQKWIANYPLGLEAWAEYRRTGYPELYPCIDNLSPSGVDSKRGMRRLRFPYTEVQNNHSNYQQGVSYLKNGGPDNEATDLSWGKTN
glycan array binding signal (z-score) [1]: -0.883 | glycan array binding signal (z-score) [2]: -0.372 | glycan array binding signal (z-score) [3]: -0.353 | glycan array binding signal (z-score) [4]: -0.286 | glycan array binding signal (z-score) [5]: -0.798 | glycan array binding signal (z-score) [6]: -0.358 | glycan array binding signal (z-score) [7]: 0.454 | glycan array binding signal (z-score) [8]: -0.295 | glycan array binding signal (z-score) [9]: -0.854 | glycan array binding signal (z-score) [10]: 3.2 | glycan array binding signal (z-score) [11]: -0.562 | glycan array binding signal (z-score) [12]: -0.328 | glycan array binding signal (z-score) [13]: -0.45 | glycan array binding signal (z-score) [14]: 0.018 | glycan array binding signal (z-score) [15]: 0.384 | glycan array binding signal (z-score) [16]: 0.212 | glycan array binding signal (z-score) [17]: 3.23 | glycan array binding signal (z-score) [18]: 0.491 | glycan array binding signal (z-score) [19]: 1.38 | glycan array binding signal (z-score) [20]: 2.12 | glycan array binding signal (z-score) [21]: 0.202 | glycan array binding signal (z-score) [22]: 3.25 | glycan array binding signal (z-score) [23]: 4.26 | glycan array binding signal (z-score) [24]: 3.26 | glycan array binding signal (z-score) [25]: 3.96 | glycan array binding signal (z-score) [26]: 1.53 | glycan array binding signal (z-score) [27]: 0.25 | glycan array binding signal (z-score) [28]: 0.164 | glycan array binding signal (z-score) [29]: 3.48 | glycan array binding signal (z-score) [30]: 0.547 | glycan array binding signal (z-score) [31]: 0.13 | glycan array binding signal (z-score) [32]: 0.521 | glycan array binding signal (z-score) [33]: -0.652 | glycan array binding signal (z-score) [34]: -0.771 | glycan array binding signal (z-score) [35]: -0.587 | glycan array binding signal (z-score) [36]: -0.73 | glycan array binding signal (z-score) [37]: 0.581 | glycan array binding signal (z-score) [38]: 3.26 | glycan array binding signal (z-score) [39]: 1.06 | glycan array binding signal (z-score) [40]: -0.891 | glycan array binding signal (z-score) [41]: -0.842 | glycan array binding signal (z-score) [42]: -0.491 | glycan array binding signal (z-score) [43]: 0.124 | glycan array binding signal (z-score) [44]: -0.409 | glycan array binding signal (z-score) [45]: 3.88 | glycan array binding signal (z-score) [46]: 3.49 | glycan array binding signal (z-score) [47]: 0.039 | glycan array binding signal (z-score) [48]: -0.875 | glycan array binding signal (z-score) [49]: 3.32 | glycan array binding signal (z-score) [50]: -0.82 | glycan array binding signal (z-score) [51]: -0.775

Reference: the supplement of paper PMC8728848
